{"source": "the supplement of paper PMC4954754", "note": "± gives the uncertainty stated by the source.", "data": [{"tested_on": "HEK293T-Rex ERSE-FLuc", "experiment": "ERSE-FLuc reporter activation, triplicate confirmation, relative to 500 nM thapsigargin (% of thapsigargin); higher = stronger ATF6/ERSE reporter activation", "conditions": "6.8 µM; 18 h; screen: confirmation", "procedure": "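HEK293T-Rex cells stably expressing the ERSE-firefly luciferase (BiP promoter, ATF6-preferring) or XBP1-splicing Renilla luciferase (IRE1/XBP1s) reporter, 1536-well plates, compound at 6.8 µM for 18 hr at 37 °C; luminescence read […] and expressed as % activation = 100*(compound - median DMSO)/(median 500 nM thapsigargin - median DMSO). Primary screen was single-pass; confirmation screen in triplicate (mean ± SD).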", "values": [{"smiles": "COc1cc(/C=C/c2ccc(O)c(OC)c2)ccc1O", "ERSE-FLuc reporter activation": "35.9 ± 9.1"}, {"smiles": "COc1ccc(/C=C/c2ccc3cccc(OC(C)=O)c3n2)cc1OC(C)=O", "ERSE-FLuc reporter activation": "39.7 ± 5.5"}, {"smiles": "O=C(CCc1ccccc1)Nc1ccc(Cl)cn1", "ERSE-FLuc reporter activation": "27.8 ± 4.6"}, {"smiles": "COc1ccccc1-c1cc(C(=O)Nc2cc(C)ccc2O)no1", "ERSE-FLuc reporter activation": "29.1 ± 4"}, {"smiles": "Nc1ccc2nc(-c3cc(Cl)c(N)c(Cl)c3)[nH]c2c1", "ERSE-FLuc reporter activation": "35.6 ± 10"}, {"smiles": "O=C1/C(=C/c2ccc(O)c(O)c2)SC(=S)N1c1ccc(O)cc1", "ERSE-FLuc reporter activation": "30.5 ± 8.2"}, {"smiles": "Cn1cccc1/C=C1/SC(=Nc2ccccc2)NC1=O", "ERSE-FLuc reporter activation": "37.4 ± 1.9"}, {"smiles": "O=C(NCCCn1ccnc1)c1cc(-c2cccs2)on1", "ERSE-FLuc reporter activation": "42.5 ± 6.9"}, {"smiles": "N#Cc1c(NC(=O)c2cccc(F)c2)sc2c1CCC2", "ERSE-FLuc reporter activation": "25.9 ± 3.9"}, {"smiles": "O=C(CC(=O)Nc1ccc2nc3n(c(=O)c2c1)CCCCC3)NCc1ccco1", "ERSE-FLuc reporter activation": "28 ± 11"}, {"smiles": "O=C(Nc1ccc2c(c1)OCCO2)C(=O)Nc1ccccc1Cl", "ERSE-FLuc reporter activation": "27 ± 5.6"}, {"smiles": "CC(C)CNC(=O)c1cc(-c2ccc(F)cc2)no1", "ERSE-FLuc reporter activation": "26.6 ± 1.6"}, {"smiles": "CN(C)c1ccc(/C=C(/C#N)C(=O)Nc2ccc(O)cc2)cc1", "ERSE-FLuc reporter activation": "33.3 ± 5"}, {"smiles": "COc1cccc(C(=O)Nc2sc3c(c2C#N)CC(C)CC3)c1", "note": "(stereo not given)", "ERSE-FLuc reporter activation": "28 ± 5.5"}, {"smiles": "O=C(Nc1ccccc1O)c1cc2ccccc2o1", "ERSE-FLuc reporter activation": "33 ± 7.3"}, {"smiles": "Cc1ccc(O)c(NC(=O)CN(C)S(=O)(=O)c2ccc(Cl)cc2)c1", "ERSE-FLuc reporter activation": "29.8 ± 0.59"}, {"smiles": "O=C(N/N=C\\C(Br)=C\\c1ccccc1)c1n[nH]c2c1CCCC2", "ERSE-FLuc reporter activation": "35 ± 4.1"}, {"smiles": "COc1ccc(C2=Nn3c(nnc3-c3ccc(OC)cc3)SC2)cc1", "ERSE-FLuc reporter activation": "30.7 ± 4.3"}, {"smiles": "COc1ccccc1OCC(=O)Nc1cc(C)ccc1O", "ERSE-FLuc reporter activation": "33.1 ± 6.4"}, {"smiles": "C(=C\\c1ccccc1)/C=N/Nc1nc2ccccc2[nH]1", "ERSE-FLuc reporter activation": "27.2 ± 3.8"}, {"smiles": "Cc1ccc(O)c(N/C=C/C(=O)c2ccc(F)cc2)c1", "ERSE-FLuc reporter activation": "140 ± 17"}, {"smiles": "CC(=O)N1CCc2c([nH]c3ccccc23)C12CCN(CCCOc1ccccc1)CC2", "ERSE-FLuc reporter activation": "44.2 ± 8.7"}, {"smiles": "COc1cccc(/C=N/NC(=O)c2n[nH]c3c2CCCC3)c1", "ERSE-FLuc reporter activation": "31.5 ± 1.1"}, {"smiles": "Cc1nc(-c2ccc(C(=O)Nc3ccc(O)cc3)cc2)cs1", "ERSE-FLuc reporter activation": "31.8 ± 7.4"}, {"smiles": "Cc1ccc(Nc2nc(N)c3ccccc3n2)cc1Cl", "ERSE-FLuc reporter activation": "34.8 ± 5.8"}, {"smiles": "Nc1nc(Nc2ccccc2)cc(-c2ccccc2)n1", "ERSE-FLuc reporter activation": "33.8 ± 3.9"}, {"smiles": "COc1ccc(/C=N/NC(=O)c2cccc(F)c2)cc1Br", "ERSE-FLuc reporter activation": "35.4 ± 1.5"}, {"smiles": "NC(=O)c1c(NC(=O)c2cccc3ccccc23)sc2c1CCC2", "ERSE-FLuc reporter activation": "32 ± 1.6"}, {"smiles": "O=C(N/N=C/c1ccc(Cl)cc1Cl)c1ccc(O)c(O)c1", "ERSE-FLuc reporter activation": "25.8 ± 6.1"}, {"smiles": "CCCNC(=O)c1cc(-c2cccs2)on1", "ERSE-FLuc reporter activation": "51.5 ± 5.4"}, {"smiles": "CCCc1cc(C(=O)Nc2cc(C)ccc2O)no1", "ERSE-FLuc reporter activation": "83.4 ± 6.3"}, {"smiles": "CCOc1ccc(NC(=O)c2cccc(F)c2)c([N+](=O)[O-])c1", "ERSE-FLuc reporter activation": "25.9 ± 2.4"}, {"smiles": "O=C1N/C(=C/c2ccc(O)cc2)C(=O)N1Cc1ccc(Br)cc1", "ERSE-FLuc reporter activation": "37.1 ± 3.6"}, {"smiles": "COC(=O)c1ccc2c(COC(C)=O)c(OC(C)=O)ccc2c1COC(C)=O", "ERSE-FLuc reporter activation": "113 ± 10"}, {"smiles": "Cc1ccc(-c2csc(Nc3ccc(O)cc3)n2)cc1", "ERSE-FLuc reporter activation": "26.7 ± 7.1"}, {"smiles": "COc1cccc(Nc2nc(-c3ccc(OC)c(F)c3)cs2)c1", "ERSE-FLuc reporter activation": "25.2 ± 4.3"}, {"smiles": "Nc1nc(Nc2ccc(Cl)c(Cl)c2)nc2ccccc12", "ERSE-FLuc reporter activation": "43.5 ± 3.9"}, {"smiles": "COc1ccc(-n2nnnc2SCC(N)=O)c(OC)c1", "ERSE-FLuc reporter activation": "34.5 ± 5.7"}, {"smiles": "Cc1ccc(O)c(N=CC2=C(O)c3ccccc3C2=O)c1", "ERSE-FLuc reporter activation": "78.8 ± 6.2"}, {"smiles": "COc1cccc(/C=N/NC(=O)c2ccc(NC(=O)c3ccc(C)cc3)cc2)c1O", "ERSE-FLuc reporter activation": "36.4 ± 11"}]}]}
